Results reported in ChEMBL document CHEMBL1961873, “Compounds: GSK PKIS; Assays: Nanosyn kinase panel” (2012).

How the values were obtained:
[1] = target: Serine/threonine-protein kinase pim-2 (Homo sapiens) (UniProt Q9P1W9); conditions: at 1 µM;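 further: each value is a mean of the inhibition measurements against the kinase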
[2] = target: Serine/threonine-protein kinase pim-3 (Homo sapiens) (UniProt Q86V86); conditions: at 0.1 µM
[3] = target: Serine/threonine-protein kinase pim-3 (Homo sapiens) (UniProt Q86V86); conditions: at 1 µM
[4] = target: T1, MAP kinase-activated protein kinase 5 (Homo sapiens) (UniProt Q8IW41); conditions: at 0.1 µM
T1 sequence (whole entry): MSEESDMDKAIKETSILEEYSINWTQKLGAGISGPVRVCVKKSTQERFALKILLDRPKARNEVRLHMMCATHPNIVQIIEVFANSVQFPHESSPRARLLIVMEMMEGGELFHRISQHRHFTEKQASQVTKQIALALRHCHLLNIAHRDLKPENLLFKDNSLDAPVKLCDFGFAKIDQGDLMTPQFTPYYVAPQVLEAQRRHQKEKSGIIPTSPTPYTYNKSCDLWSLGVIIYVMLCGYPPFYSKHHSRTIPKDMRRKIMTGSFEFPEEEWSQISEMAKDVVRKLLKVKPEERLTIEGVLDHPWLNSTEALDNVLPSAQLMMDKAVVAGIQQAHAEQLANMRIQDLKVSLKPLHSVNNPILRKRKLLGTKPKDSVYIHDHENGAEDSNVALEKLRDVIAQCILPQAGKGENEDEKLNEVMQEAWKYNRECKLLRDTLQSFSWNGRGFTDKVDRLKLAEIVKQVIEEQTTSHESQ

[5] = target: T1, MAP kinase-activated protein kinase 5 (Homo sapiens); conditions: at 1 µM
[6] = target: Serine/threonine-protein kinase SIK1 (Homo sapiens) (UniProt P57059); conditions: at 0.1 µM
Sequence of Serine/threonine-protein kinase SIK1 (Homo sapiens) (P57059 whole entry): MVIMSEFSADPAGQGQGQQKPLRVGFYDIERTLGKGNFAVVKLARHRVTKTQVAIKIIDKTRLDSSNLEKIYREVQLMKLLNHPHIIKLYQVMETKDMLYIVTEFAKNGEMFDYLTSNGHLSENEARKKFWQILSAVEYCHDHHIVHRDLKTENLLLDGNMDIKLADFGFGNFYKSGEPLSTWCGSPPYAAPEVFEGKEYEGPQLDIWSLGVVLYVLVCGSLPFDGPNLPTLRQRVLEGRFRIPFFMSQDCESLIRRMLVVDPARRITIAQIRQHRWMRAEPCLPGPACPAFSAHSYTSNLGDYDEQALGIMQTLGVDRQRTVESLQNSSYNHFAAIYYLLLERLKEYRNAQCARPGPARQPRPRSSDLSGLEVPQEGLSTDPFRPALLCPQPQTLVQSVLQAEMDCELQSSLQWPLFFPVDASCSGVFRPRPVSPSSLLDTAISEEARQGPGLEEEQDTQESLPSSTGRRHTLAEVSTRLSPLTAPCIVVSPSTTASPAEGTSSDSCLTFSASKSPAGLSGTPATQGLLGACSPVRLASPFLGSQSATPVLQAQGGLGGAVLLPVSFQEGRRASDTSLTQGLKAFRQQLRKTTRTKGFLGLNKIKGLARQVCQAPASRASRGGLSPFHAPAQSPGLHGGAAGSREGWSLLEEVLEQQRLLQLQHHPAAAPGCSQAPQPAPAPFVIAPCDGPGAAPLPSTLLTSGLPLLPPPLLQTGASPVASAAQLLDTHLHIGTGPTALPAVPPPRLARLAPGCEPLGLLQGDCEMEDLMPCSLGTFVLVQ

[7] = target: Serine/threonine-protein kinase SIK1 (Homo sapiens) (UniProt P57059); conditions: at 1 µM
[8] = target: Serine/threonine-protein kinase SIK2 (Homo sapiens) (UniProt Q9H0K1); conditions: at 0.1 µM
Sequence of Serine/threonine-protein kinase SIK2 (Homo sapiens) (Q9H0K1 whole entry, looked up): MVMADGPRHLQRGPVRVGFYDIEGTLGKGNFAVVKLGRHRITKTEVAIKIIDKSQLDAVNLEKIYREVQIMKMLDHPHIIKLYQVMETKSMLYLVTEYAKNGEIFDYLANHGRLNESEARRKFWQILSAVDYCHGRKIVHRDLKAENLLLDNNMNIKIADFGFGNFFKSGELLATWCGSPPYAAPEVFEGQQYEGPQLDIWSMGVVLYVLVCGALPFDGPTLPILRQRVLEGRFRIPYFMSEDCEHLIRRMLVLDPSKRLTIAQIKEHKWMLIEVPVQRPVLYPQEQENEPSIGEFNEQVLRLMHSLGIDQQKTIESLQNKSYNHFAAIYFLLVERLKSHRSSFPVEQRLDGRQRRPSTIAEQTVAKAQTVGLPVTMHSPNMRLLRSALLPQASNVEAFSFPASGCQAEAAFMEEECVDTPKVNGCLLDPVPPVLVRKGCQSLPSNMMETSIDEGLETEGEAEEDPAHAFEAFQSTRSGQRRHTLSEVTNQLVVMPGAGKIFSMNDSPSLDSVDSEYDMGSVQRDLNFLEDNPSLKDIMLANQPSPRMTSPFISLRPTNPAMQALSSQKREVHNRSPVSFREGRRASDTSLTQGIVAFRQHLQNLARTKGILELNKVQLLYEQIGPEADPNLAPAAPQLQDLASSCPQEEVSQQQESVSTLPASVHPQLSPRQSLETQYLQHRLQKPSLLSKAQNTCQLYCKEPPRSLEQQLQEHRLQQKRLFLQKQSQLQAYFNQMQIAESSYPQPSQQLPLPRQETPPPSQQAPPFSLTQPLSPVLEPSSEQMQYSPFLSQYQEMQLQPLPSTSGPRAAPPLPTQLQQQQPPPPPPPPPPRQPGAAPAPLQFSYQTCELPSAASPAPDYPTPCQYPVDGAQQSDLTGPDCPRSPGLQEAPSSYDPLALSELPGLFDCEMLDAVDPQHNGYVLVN

[9] = target: Serine/threonine-protein kinase SIK2 (Homo sapiens) (UniProt Q9H0K1); conditions: at 1 µM
[10] = target: T2, Serine/threonine-protein kinase TBK1 (Homo sapiens) (UniProt Q9UHD2); conditions: at 0.1 µM;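 further: values are the mean TBK1 inhibition, taken from the GSK PKIS screening data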
T2 sequence (whole entry): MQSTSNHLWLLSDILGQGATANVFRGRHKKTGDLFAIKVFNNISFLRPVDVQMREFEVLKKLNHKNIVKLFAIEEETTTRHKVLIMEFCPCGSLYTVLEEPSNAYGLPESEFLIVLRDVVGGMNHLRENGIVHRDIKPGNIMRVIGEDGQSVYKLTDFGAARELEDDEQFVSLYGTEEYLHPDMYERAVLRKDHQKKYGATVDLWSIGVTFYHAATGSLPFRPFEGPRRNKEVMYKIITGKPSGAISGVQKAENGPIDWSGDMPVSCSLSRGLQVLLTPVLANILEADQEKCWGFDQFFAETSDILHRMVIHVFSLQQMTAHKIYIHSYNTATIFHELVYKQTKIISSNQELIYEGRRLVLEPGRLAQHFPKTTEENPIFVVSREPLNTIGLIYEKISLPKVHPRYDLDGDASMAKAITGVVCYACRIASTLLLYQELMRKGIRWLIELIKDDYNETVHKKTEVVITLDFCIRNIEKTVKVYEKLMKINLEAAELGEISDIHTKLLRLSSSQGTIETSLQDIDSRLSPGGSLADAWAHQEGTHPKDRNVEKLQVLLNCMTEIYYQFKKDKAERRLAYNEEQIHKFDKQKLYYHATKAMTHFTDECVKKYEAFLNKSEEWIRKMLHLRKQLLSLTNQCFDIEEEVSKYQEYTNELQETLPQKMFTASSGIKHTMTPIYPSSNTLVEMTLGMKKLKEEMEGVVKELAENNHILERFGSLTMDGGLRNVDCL

Sequence of Serine/threonine-protein kinase pim-2 (Homo sapiens) (Q9P1W9 whole entry, looked up): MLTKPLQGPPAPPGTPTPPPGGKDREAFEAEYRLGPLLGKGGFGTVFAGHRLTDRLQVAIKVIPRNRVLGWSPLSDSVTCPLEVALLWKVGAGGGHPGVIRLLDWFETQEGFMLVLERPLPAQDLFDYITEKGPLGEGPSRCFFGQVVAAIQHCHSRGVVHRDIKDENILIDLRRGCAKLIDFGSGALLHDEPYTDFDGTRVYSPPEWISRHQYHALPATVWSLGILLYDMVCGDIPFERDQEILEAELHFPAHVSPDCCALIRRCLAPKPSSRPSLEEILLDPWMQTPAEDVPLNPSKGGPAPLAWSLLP

Compound | inhibition [1] [%] | inhibition [2] [%] | inhibition [3] [%] | inhibition [4] [%] | inhibition [5] [%] | inhibition [6] [%] | inhibition [7] [%] | inhibition [8] [%] | inhibition [9] [%] | inhibition [10] [%]
CCn1c(-c2nonc2N)nc2c(C#CC(C)(C)O)ncc(OC3CCNCC3)c21 | 11.7 | 2.64 | 23.8 | 0.79 | 1.22 | 3.53 | 10.6 | 3.69 | 14.8 | 12.2
CC(=O)Nc1cccc(C#Cc2cncnc2Nc2ccc(OCc3cccc(F)c3)c(Cl)c2)c1 | 1.31 | 2.57 | -1.69 | 0.16 | -0.79 | 4.24 | 2.15 | 1.42 | 1.44 | 1.95
NC(=O)c1sc(-n2cnc3ccc(C(F)(F)F)cc32)cc1OCc1ccccc1Br | -0.68 | 1.1 | 0.16 | 1.65 | 2.02 | 6.13 | 9.77 | 5.75 | 9.85 | 0.45
CN1CCC(n2cnc(-c3ccc(F)cc3)c2-c2ccnc(N)n2)CC1 | 6.09 | 2.48 | 21.3 | 1 | 1.6 | 2.58 | 7.47 | 7.38 | 21.9 | -1.27
Nc1ncc(-c2cccc(S(N)(=O)=O)c2)c2scc(-c3ccc(F)c(Cl)c3)c12 | 0.78 | 1.11 | 0.91 | 1.73 | 1.77 | 20.4 | 61 | 9.17 | 28.8 | 3.75
Clc1ccc(-c2nn3ncccc3c2-c2ccnc(Nc3ccccc3)n2)cc1 | 0.51 | 3.12 | 0.33 | 0.57 | -0.73 | 3.67 | 13.6 | -1.6 | 13.9 | 1.29
COc1cc(Nc2nccc(Nc3ccc4c(C)n[nH]c4c3)n2)cc(OC)c1OC | 1.57 | 2.01 | -0.7 | -0.04 | -1.77 | 8.95 | 51.2 | 4.45 | 28 | 4.57
CCN1CCC(CC(=O)Nc2n[nH]c3nnc(-c4cccc(F)c4F)cc23)CC1 | 1.56 | 1.76 | 2.5 | 1.08 | 1.15 | 4.85 | 5.87 | -1.82 | 1.81 | 1.12
N#Cc1c(NC(=O)CN2CCOCC2)sc2c1CCCC2 | 1.1 | 0.45 | 1.12 | 1.41 | 2.49 | 0.17 | 6.91 | 5.2 | 8.69 | 1.76
Nc1nc(-c2cccc(Cl)c2)c(-c2ccc3ncccc3n2)s1 | 0.44 | 1.25 | 4.87 | 2.21 | 4.45 | 3.24 | 9.29 | 4.96 | 14.6 | 3.03
CCc1nn2ncccc2c1-c1ccnc(NC2CC2)n1 | 1.22 | 0.67 | 4.22 | 0.66 | 1.12 | 0.6 | 7.84 | 0.42 | 2.21 | 2.11
COC(=O)Nc1nc2ccc(Oc3ccc(NC(=O)Nc4cccc(Cl)c4)cc3)cc2[nH]1 | -1.04 | -0.85 | -1.87 | 0.18 | -0.5 | 1.1 | 4.14 | 0.4 | 1.86 | 1.34
CNC(=O)c1cncc(/C=C/c2ccccc2Cl)c1 | 0.04 | 3.4 | 5.1 | 0.27 | 1.73 | 2.02 | 25.6 | 2.24 | 8.3 | 0.45
COc1ccc(-c2cc(-c3c[nH]nc3-c3ccccn3)ccn2)cc1 | 1.29 | 0.79 | 1.9 | 2.14 | 4.32 | 11.2 | 7.23 | 3.82 | 11.3 | 4.48
COc1cc2c(cc1Nc1nc(Nc3ccsc3C(N)=O)c3cc[nH]c3n1)N(C(=O)CN(C)C)CCC2(C)C | 11.9 | 18.4 | 68.1 | 1.65 | 3.7 | 2.02 | 7.92 | 7.71 | 7.78 | 11.3
c1cc(-c2cnn3nc(N4CCOCC4)ccc23)nc(NC2CC2)n1 | 0.92 | -0.59 | 4.8 | 1.08 | 0.41 | 7.04 | 5.66 | 6.34 | 7.7 | 3.02
Cc1ccc2c(-c3ccnc(Nc4ccccc4)n3)c(-c3ccc(F)cc3)nn2n1 | 0.72 | -1.46 | -3.61 | 0.87 | -0.35 | 1.9 | 24.1 | 13.3 | 33.2 | 1.85

Compound | inhibition [1] [%] | inhibition [2] [%] | inhibition [3] [%] | inhibition [4] [%] | inhibition [5] [%] | inhibition [6] [%] | inhibition [7] [%] | inhibition [8] [%] | inhibition [9] [%] | inhibition [10] [%]
Cc1ccc(O)cc1Nc1ccnc2cc(-c3ccccn3)ccc12 | 1.15 | -0.3 | -0.17 | 1.2 | 0.39 | 14.9 | 48.6 | 6.77 | 23.9 | 2.89
CC(=O)NCc1cccc(C#Cc2cncnc2Nc2ccc(OCc3cccc(F)c3)c(Cl)c2)c1 | 0.6 | -0.57 | -1.13 | 0 | 0.14 | 1.32 | 2.96 | -1.4 | 5.8 | -0.27
N#Cc1c(NC(=O)c2ccc(F)cc2)sc2c1CCCC2 | -0.05 | 0.71 | 1.6 | 0.52 | -0.3 | 1.57 | 3.96 | -1.57 | 8.23 | 0.78
O=S(=O)(CCNCc1ccc(-c2ccc3ncnc(Nc4ccc(OCc5cccc(F)c5)c(Cl)c4)c3c2)o1)c1ccccc1 | 0.58 | -0.16 | 1.33 | 2.07 | 2.09 | 3.17 | 9.64 | 2.1 | 6.58 | 4.82
CC1=C(C(=O)Nc2cc(Cl)c3[nH]ncc3c2)C(c2ccc(C(F)(F)F)cc2)CC(=O)N1 (stereo not given) | -0.24 | -0.23 | -0.25 | 1.37 | 2.73 | 4.89 | 8.58 | 4.56 | 11.8 | 2.77
Fc1ccc(-c2nn3ccccc3c2-c2ccncc2)cc1 | -0.05 | -0.94 | -1.43 | 0.01 | -0.42 | 1.08 | 4.41 | 0 | 14.9 | 2.66
COc1ccc2c(-c3ccnc(Nc4cccc(OC(F)(F)F)c4)n3)cnn2n1 | 0.02 | 0.74 | 1.07 | 1.98 | 3.27 | 7.04 | 12.8 | 9.16 | 12.1 | 7.22
Nc1nc(-c2ccc(F)cc2)c(-c2ccc3ncccc3n2)s1 | 0.96 | 0.41 | 2.02 | 1.52 | 2.44 | 11.6 | 7.23 | 8.76 | 11.6 | 3.41
CCNC(=O)O[C@H]1CN[C@H](C#Cc2cc3ncnc(Nc4ccc(OCc5cccc(F)c5)c(Cl)c4)c3s2)C1 | -0.15 | -0.41 | -2.78 | 0.89 | 0.04 | 9.17 | 7.09 | 4.37 | 4.15 | 1.48
COc1ccc(-c2oc3ncnc(N)c3c2-c2ccc(NC(=O)Nc3cc(C(F)(F)F)ccc3F)cc2)cc1 | 1.06 | 0.37 | 5 | 2.58 | 4.28 | 6.56 | 14.4 | 11.9 | 10.7 | 1.47
CNC(=O)c1cc(-c2ccc(F)cc2)cc(-c2ccc(S(=O)(=O)N3CCCC3)cc2)c1N | 0.43 | -1.52 | -0.11 | 0.53 | 0.97 | 6.18 | 6.6 | 3.18 | 5.07 | 0.38
NS(=O)(=O)c1ccc(Nc2ncc(-c3ccccc3)o2)cc1 | 0.32 | -0.13 | 0.88 | 1.46 | 1.61 | 6.09 | 9.25 | 6.43 | 18.9 | 3.13
O=C(Nc1n[nH]c2cc(-c3ccc(F)cc3)ccc12)C1CC1 | 1.49 | 0.08 | 0.99 | 1.06 | 5.12 | 4.89 | 6.8 | 5.76 | 7.9 | 2.6
COC(=O)Nc1nc2ccc(S(=O)(=O)c3ccc(NC(=O)Nc4cc(C(F)(F)F)ccc4F)cc3)cc2[nH]1 | 0.73 | -0.65 | -1.2 | 0.38 | -0.4 | 2.55 | 3.12 | 0.97 | 0.1 | 2.66
CN1CCC(n2cnc(-c3ccc(F)cc3)c2-c2ccnc(Nc3ccccc3)n2)CC1 | 0.35 | 1.06 | 5.66 | 1.06 | 1.42 | 3.13 | 4.66 | 7.17 | 22.9 | 0.4
[O-][S+]1CCN(Cc2ccc(-c3ccc4ncnc(Nc5ccc(OCc6cccc(F)c6)c(Cl)c5)c4c3)o2)CC1 | 0.11 | 0.21 | 1.34 | 2 | 2.05 | 5.68 | 12.1 | 8.92 | 10.4 | 5.39
